Source: PubChem
ClpP mod – qHTS Assay for Activators of ClpP; purified B. subtilis ClpP, FRET peptide cleavage, 20 min; Potency, µM (titrated, usually from 57.5 µM); AID 651965, 2013; 1.9% of 340,000 active; active means well fitted falling curve with a large enough effect; inconclusive means small, poorly fitted or top-dose-only effect; inactive means no such curve, though single readings can be large or run the other way; further: the source files actives as falling curves though it sought activators and does not explain the sign; nearly all actives have a fitted effect of over 65% in size
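Buffer: 100 mM Tris/HCl pH8, 100 mM KCl, 0.05% low protease BSA, 2.5% glycerol, 0.01% Tween-20. ClpP 10 microg/mL final; 20 min RT; delta FRET normalized to ADEP and DMSO controls.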
TDP1 block – TDP1 (human) enzyme inhibition. Q9NUW8. recombinant TDP1, AlphaScreen DNA substrate cleavage. Potency, µM (highest dose often 130 µM), most hits filed as inhibitors. 0.28% of 350,000 active. AID 485290; further: nearly all actives have a fitted effect of over 40% in size
Target sequence (Q9NUW8 whole entry, looked up): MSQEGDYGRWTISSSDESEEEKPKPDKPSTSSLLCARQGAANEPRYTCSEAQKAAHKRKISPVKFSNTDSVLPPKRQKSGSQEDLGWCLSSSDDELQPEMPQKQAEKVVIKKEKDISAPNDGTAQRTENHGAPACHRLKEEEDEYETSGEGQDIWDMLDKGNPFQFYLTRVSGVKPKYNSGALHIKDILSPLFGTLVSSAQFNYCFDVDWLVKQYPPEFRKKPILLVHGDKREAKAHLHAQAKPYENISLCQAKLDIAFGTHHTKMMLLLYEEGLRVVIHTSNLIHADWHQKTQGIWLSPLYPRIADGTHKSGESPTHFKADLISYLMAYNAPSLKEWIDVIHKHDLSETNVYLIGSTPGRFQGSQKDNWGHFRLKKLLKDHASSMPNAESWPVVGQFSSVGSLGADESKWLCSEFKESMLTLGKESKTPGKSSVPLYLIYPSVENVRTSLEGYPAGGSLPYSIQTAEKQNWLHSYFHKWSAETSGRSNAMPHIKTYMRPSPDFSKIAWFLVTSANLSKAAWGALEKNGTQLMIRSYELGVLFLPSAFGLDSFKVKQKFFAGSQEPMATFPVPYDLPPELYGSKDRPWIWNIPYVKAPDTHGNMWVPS
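Signal: AlphaScreen proximity between streptavidin donor and anti-FITC acceptor beads on intact substrate. Reaction: Tdp1 1 nM, substrate 15 nM final, 5 min RT after 15 min compound preincubation.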
TDP1 cell noCPT – qHTS for Inhibitors of human tyrosyl-DNA phosphodiesterase 1 (TDP1): qHTS in cells in absence of CPT | DT40 Tdp1-/- hTDP1 cells, no CPT, ATP luminescence, 48 h | Potency, µM (doses to about 46.2 µM), actives largely listed as inhibitors | 15% of 420,000 active; further: nearly all actives have a fitted effect of over 55% in size
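Stably hTDP1-transfected Tdp1-null chicken DT40 cells were treated with library compounds minus camptothecin and grown for at least 48 hr at 37 °C, after which cellular ATP was quantified by luminescence.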
DT40 TDP1 CPT – DT40-hTDP1 cell growth loss with CPT. Potency, µM (doses to about 46.2 µM), hits mostly inhibitors. 12% of 420,000 active. AID 686979. chicken DT40 Tdp1-/-;hTDP1 cells + 20 nM CPT, ATP luminescence, 48 h; further: nearly all actives have a fitted effect of over 55% in size
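Chicken DT40 Tdp1-/- cells stably complemented with human TDP1 were seeded at 400 cells/well in medium containing 20 nM camptothecin, exposed to pin-transferred compounds, and grown at 37 °C for at least 48 hr. Viability was read as ATP luminescence.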
Numbers stand for hits; 0 = inactive; ? = inconclusive; - = not tested or not shown; [ ] = dose if it differs, or a comment. This is a sample that favours compounds with a hit; in the whole collection about 17% have one here. Unless noted, the call rests on the fitted dose curve; in most records, active means well fitted curve in the direction sought with a large enough effect; inconclusive means small, poorly fitted or top-dose-only effect, or another doubt; inactive means no such curve, though single readings can be large; an effect the other way counts as inactive or inconclusive.

SMILES | ClpP mod | TDP1 block | TDP1 cell noCPT | DT40 TDP1 CPT
COc1ccc2[nH]c3c(c2c1)CCN1C(=O)C(CC(=O)NCc2cccc(C(F)(F)F)c2)C[C@H](C(=O)N2CCCCC2)[C@@]31C (some centres not stated) | 0 | 0 | 8.2µM | 10.3µM
COc1ccc(-n2nnnc2C(CCc2ccccc2)N2CCC3(CC2)C(=O)NCN3c2ccccc2)cc1 (configuration not stated) | 0 | - | ? | ?
CCc1nc(N2CCNCC2)c(C#N)c2c1CSC(C)(C)C2 | ? | 0 | ? | ?
C[C@@H]([C@@H](O)c1ccccc1)N(C)C(=O)Cc1ccccc1 | 0 | - | 0 | 0
Cc1ccc(CN2CCN(Cc3ccccc3)CC2)cc1 | 0 | 0 | 0 | 0
O=[N+]([O-])c1cc(C(F)(F)F)c(Cl)c([N+](=O)[O-])c1Nc1ncc(C(F)(F)F)cc1Cl | 0 | - | 0.0251µM | 0.1µM
COC(=O)C1=C(c2ccc(OCc3ccccc3)cc2)C[C@@H]2CC[C@H]1N2C(=O)NCc1ccc(C(C)(C)C)cc1 | 0 | - | 9.2µM | 11.6µM
c1cc2c(cc1C1OC[C@@H]3C(c4ccc5c(c4)OCO5)OCC13)OCO2 (some centres not stated) | - | 0 | ? | 0
CN(C)CCNC(=O)c1cccn(Cc2cccc(C(F)(F)F)c2)c1=O | - | 0 | ? | 23.1µM
Cc1cccc(OCC(=O)N2CCN(Cc3cccnc3)CC2)c1 | 28.2µM | 0 | 0 | 0
Cc1oc(-c2cccc(Cl)c2)nc1CN1CCC(C(=O)NCCCN2CCN(c3cccc(Cl)c3)CC2)CC1 | 0 | 0 | 18µM | 15µM
Cc1cccc(Cn2cccc(C(=O)Nc3ccc(F)cc3F)c2=O)c1 | 0 | 0 | ? | 0
COc1ccc(CCN)cc1 | - | 0 | 0 | 0
C[C@H](CO)N1C[C@H](C)[C@H](CN(C)S(=O)(=O)c2ccc(Cl)cc2)OCc2ccccc2-c2c(n(C)c3ccccc23)C1=O | 0 | - | 9.2µM | 25.9µM
O=C(Cn1ncc2c3ccccc3n(Cc3ccc(F)cc3)c2c1=O)N1CCC2(CC1)OCCO2 | ? | 0 | 3.26µM | 3.26µM
COc1ccc([C@H]2C[C@@H](O)[C@H](n3cc(COC(=O)c4ccccc4)nn3)CN2Cc2cccs2)cc1 | 0 | - | 0 | 0
CCOc1ccc(OCC)c(NC(=O)CN2CCN(c3ccc(C)cc3C)CC2)c1 | 0 | 0 | 16.4µM | ?
CCOC(=O)Cn1cc(C(=O)c2ccccc2)c2ccccc21 | 0 | 0 | 0 | 0
COc1ccc(OC)c(N2C(=O)NC(=O)/C(=C/c3ccc([N+](=O)[O-])s3)C2=O)c1 | - | 0 | 16µM | 16µM
CCC(=O)OC1(c2ccccc2)CCN(C)CC1 | - | - | 0 | 0
COC(=O)C1=C(c2cccc(OCc3ccccc3)c2)C[C@@H]2CC[C@H]1N2C(=O)NCc1ccc(OC)c(OC)c1 | 0 | 0 | 14.6µM | 16.4µM
CN1CCN2c3ccc(N)cc3CC3(C(=O)NC(=O)NC3=O)C2C1 (configuration not stated) | - | 45µM | 0 | 0
COc1cccc(-n2c(/C=C\c3ccc(Cl)cc3)nc3ccccc3c2=O)c1 | ? | 0[2.28 µM] | 18.4µM | ?
C/C=C1\C[C@H](C)[C@@](O)(CO)C(=O)OCC2=CCN3CC[C@@H](OC1=O)[C@@H]23 | - | 0 | - | -
CCCCCCCCCCCCCC(=O)O[C@@H]1[C@@H](C)[C@@]2(O)[C@H](C=C(CO)C[C@]3(O)C(=O)C(C)=C[C@@H]23)[C@@H]2C(C)(C)C12OC(C)=O (some centres not stated) | - | 0 | - | -
CCn1c(C)c(C(=O)Nc2ccc(OC)cc2)c2cc(OC)ccc21 | 0 | - | ? | 0
COc1ccc2c(c1OC)CN1CCc3cc4c(cc3C1C2)OCO4 (configuration not stated) | - | - | ? | 20.6µM
Cc1ccc(-n2c(=S)[nH]c3ccccc3c2=O)cc1F | 0 | - | ? | 0
CCCC1(CC(C)CC)C(=O)NC(=O)NC1=O (configuration not stated) | 0 | - | 0 | 0
